The campaign covered roughly 290,000 compounds. About 570 (0.2%) were called active. Roughly 1% stayed inconclusive and do not appear here. This is one part of a sample in which actives are shown more often than they occur. Rule as the data show it: active = inhibition mostly above about 51% (no sharp cut-off); inconclusive = no clear call, values can overlap the other calls; inactive = mostly below about 53%.
Biological target: Voltage-dependent N-type calcium channel subunit alpha-1B (Homo sapiens) (UniProt Q00975)
Assay: disruptors of CaV2.2 binding to Mint1 – biochemical, HTRF (AID 2073)
Details: HTRF protein-protein interaction, Mint1-CaV2.2, at 20 µM, stronger effect = higher value
[1] = measured here: average of repeat tests

Voltage-dependent N-type calcium channel subunit alpha-1B (Homo sapiens), sequence (Q00975 whole entry, looked up): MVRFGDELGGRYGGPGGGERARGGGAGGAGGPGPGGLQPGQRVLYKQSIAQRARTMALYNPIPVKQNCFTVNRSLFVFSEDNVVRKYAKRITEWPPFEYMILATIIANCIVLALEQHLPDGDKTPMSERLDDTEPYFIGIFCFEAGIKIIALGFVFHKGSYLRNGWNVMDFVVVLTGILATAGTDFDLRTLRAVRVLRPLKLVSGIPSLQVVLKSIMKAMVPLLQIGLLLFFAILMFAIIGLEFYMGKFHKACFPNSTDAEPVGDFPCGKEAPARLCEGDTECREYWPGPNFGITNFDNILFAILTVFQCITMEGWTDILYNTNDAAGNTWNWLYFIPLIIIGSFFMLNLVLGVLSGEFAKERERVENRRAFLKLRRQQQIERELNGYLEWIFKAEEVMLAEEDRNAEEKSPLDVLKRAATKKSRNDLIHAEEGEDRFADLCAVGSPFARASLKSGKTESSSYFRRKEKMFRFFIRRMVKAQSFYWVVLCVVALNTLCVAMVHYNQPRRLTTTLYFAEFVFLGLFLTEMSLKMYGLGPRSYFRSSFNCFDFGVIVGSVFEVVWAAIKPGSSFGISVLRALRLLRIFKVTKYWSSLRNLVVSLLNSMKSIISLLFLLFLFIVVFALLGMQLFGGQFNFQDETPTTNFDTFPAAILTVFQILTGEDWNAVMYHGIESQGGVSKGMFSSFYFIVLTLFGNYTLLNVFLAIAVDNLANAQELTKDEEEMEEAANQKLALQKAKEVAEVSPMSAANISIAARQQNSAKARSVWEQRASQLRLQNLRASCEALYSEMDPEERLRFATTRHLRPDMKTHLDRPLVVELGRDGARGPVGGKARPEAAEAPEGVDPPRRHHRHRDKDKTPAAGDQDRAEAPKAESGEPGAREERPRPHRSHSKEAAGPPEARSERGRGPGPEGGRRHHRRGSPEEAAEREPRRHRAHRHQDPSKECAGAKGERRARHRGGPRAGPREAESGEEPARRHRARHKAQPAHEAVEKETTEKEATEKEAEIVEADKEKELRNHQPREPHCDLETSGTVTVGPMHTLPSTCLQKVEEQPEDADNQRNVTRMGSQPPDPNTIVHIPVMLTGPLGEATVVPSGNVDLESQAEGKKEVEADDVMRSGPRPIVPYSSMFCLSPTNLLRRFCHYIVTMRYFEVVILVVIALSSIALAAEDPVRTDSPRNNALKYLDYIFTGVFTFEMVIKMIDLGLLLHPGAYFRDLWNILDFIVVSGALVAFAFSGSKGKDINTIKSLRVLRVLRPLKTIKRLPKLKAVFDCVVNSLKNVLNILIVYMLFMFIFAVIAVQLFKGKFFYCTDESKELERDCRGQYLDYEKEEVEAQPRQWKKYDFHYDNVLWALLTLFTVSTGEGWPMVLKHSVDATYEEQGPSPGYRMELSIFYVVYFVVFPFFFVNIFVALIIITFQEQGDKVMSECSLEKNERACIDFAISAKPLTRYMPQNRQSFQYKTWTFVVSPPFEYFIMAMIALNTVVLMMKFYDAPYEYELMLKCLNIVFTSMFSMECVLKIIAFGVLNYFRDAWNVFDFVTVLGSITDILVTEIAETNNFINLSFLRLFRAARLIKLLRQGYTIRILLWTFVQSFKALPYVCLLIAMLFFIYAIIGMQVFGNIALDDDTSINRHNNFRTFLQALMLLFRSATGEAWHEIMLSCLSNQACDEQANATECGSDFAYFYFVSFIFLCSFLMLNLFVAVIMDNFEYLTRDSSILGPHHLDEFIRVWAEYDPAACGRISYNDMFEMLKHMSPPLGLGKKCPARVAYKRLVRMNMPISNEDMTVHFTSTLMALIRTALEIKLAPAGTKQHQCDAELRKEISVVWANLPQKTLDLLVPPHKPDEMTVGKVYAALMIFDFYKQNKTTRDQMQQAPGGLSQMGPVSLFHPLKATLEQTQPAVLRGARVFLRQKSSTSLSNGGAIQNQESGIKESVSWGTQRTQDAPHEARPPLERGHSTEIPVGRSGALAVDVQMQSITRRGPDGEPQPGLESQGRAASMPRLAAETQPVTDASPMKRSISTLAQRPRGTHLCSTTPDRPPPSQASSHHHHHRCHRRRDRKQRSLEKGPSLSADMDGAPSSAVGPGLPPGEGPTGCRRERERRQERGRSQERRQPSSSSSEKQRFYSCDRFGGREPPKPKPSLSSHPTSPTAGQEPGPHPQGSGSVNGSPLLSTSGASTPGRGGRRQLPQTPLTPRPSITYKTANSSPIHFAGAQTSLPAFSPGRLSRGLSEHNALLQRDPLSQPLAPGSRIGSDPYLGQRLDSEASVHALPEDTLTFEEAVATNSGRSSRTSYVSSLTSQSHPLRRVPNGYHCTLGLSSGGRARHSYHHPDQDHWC

Row | Compound | inhibition | inhibition [1]
1 | CN(C)P1(N(C)C)=NC(C(F)(F)F)=NC(C(F)(F)F)=N1 | 2.9% (inactive) | 
2 | Cc1ccc(NC(=O)c2cn(CCC#N)nc2-c2ccc3c(c2)OCCO3)c([N+](=O)[O-])c1 | -4.2% (inactive) | 
3 | O=C(Cc1ccc(Br)cc1)N1CCN(Cc2ccccc2)CC1 | 9.2% (inactive) | 
4 | CN1C(=O)C(=Cc2ccc(OCCN(C)c3ccccn3)cc2)C(=O)N(C)C1=O | 3.3% (inactive) | 
5 | CN(C)C(=S)SSC(=S)N(C)C | 78% (active) | 
6 | COc1c(C=C2C(=O)NC(=O)NC2=O)c(CCN(C)C(=O)c2ccccc2)cc2c1OCO2 | 15.8% (inactive) | 
7 | COc1cccc(-n2c(/C=C/c3ccc(O)c(O)c3)nc3ccccc3c2=O)c1 | 62.6% (active) | 
8 | O=C1NC(=S)N(Cc2ccco2)C(=O)/C1=C\c1cccs1 | 76.9% (active) | 
9 | CC(C)n1c(=O)c(C=Nc2ccc(Br)cc2)c(O)n(Cc2ccco2)c1=O | 59.1% (active) | 
10 | Cc1c(C=C2C(=O)N(C)C(=S)N(C)C2=O)c2ccccc2n1CC(=O)NCC1CCCO1 (stereo not drawn) | -5.7% (inactive) | 
11 | CNC(=S)N(C)CCc1cc2c(c(OC)c1C=C1C(=O)NC(=O)NC1=O)OCO2 | 50.6% (active) | 
12 | O=C(O)CCn1cc(C=C2C(=O)NC(=O)NC2=O)c(-c2ccc(Br)cc2)n1 | 11.7% (inactive) | 
13 | Cc1oc(-c2ccccc2)nc1CN1C(=O)CN=C(c2ccccc2)c2ccccc21 | -1.1% (inactive) | 
14 | O=c1c2ccccc2nc(/C=C/c2ccc(O)c(O)c2)n1-c1ccccc1 | 33.3% (inactive) | 
15 | Cc1cc(C=C2C(=O)NC(=O)NC2=O)c(C)n1-c1ccc2c(c1)OCO2 | 16.8% (inactive) | 
16 | CC(C)[C@H]1C(=O)N2CCC[C@H]2[C@]2(O)O[C@](NC(=O)[C@@H]3C=C4c5cccc6[nH]cc(c56)C[C@H]4N(C)C3)(C(C)C)C(=O)N12 | 69.1% (inactive) | 26.9%
17 | CCc1ccc(/C=C(/C#N)C(N)=S)cc1 | 84.5% (active) | 
18 | C[n+]1ccc(-c2ccncc2)cc1 | 6.3% (inactive) | 
19 | O=c1[nH]c(=S)n(-c2ccccc2Cl)c(O)c1C=NCCN1CCNCC1 | -0.4% (inactive) | 
20 | O=C1C2(c3ccccc3)CN3CN(C2)CC1(c1ccccc1)C3 | -5.2% (inactive) | 
21 | NP(=O)(OCCCc1ccccc1)Oc1ccc(Cl)cc1 (stereo not drawn) | 2.9% (inactive) | 
22 | CC(C)n1c(=O)c(C=Nc2ccc(Cl)cc2)c(O)n(Cc2ccco2)c1=O | 63.2% (inactive) | 17.6%
23 | O=C(O)CCn1cc(C=C2C(=O)NC(=O)NC2=O)c(-c2cc3ccccc3oc2=O)n1 | 42.3% (inactive) | 
24 | COc1ccc(CC[n+]2cc(/N=C(\C)[O-])on2)cc1OC | 11.6% (inactive) | 
25 | CNC(=S)N(C)CCc1cc2c(c(OC)c1/C=C1/C(=O)NC(=O)N(C)C1=O)OCO2 | 6.3% (inactive) | 
26 | O=C1CC(=O)N(c2cccc(Br)c2)C(=O)N1 | 3.7% (inactive) | 
27 | CCC(=O)Nc1ccccc1 | -4.1% (inactive) | 
28 | O=C1NC(=O)N(Cc2ccc(F)cc2)C(=O)/C1=C/c1cccs1 | 29.5% (inactive) | 

Row | Compound | inhibition | inhibition [1]
29 | COc1ccc(N=Nc2c(O)[nH]c(=S)[nH]c2=O)cc1 | -13.3% (inactive) | 
30 | Cc1cc(C=C2C(=O)NC(=S)NC2=O)c(C)n1-c1ccc2c(c1)OCO2 | 53.2% (active) | 
31 | COc1ccc(Cl)cc1N=Cc1c(O)n(C)c(=O)n(C)c1=O | 15.7% (inactive) | 
32 | O=[As](O)(O)c1ccc(N=Nc2ccc(O)cc2)cc1 | 15.6% (inactive) | 
33 | CCCCC/C=C\C/C=C\C/C=C\C/C=C\CCCC(=O)Nc1ccc(O)cc1 | 51% (active) | 
34 | CN1CCN(C(=O)Cc2ccccc2)CC1 | 5.6% (inactive) | 
35 | CC(C)[C@@]1(NC(=O)[C@@H]2C=C3c4cccc5[nH]cc(c45)C[C@H]3N(C)C2)O[C@@]2(O)[C@@H]3CCCN3C(=O)[C@H](Cc3ccccc3)N2C1=O | 66.3% (active) | 
36 | CCc1ccc(N2C(=O)NC(=O)/C(=C/c3cccn3CCOc3ccc(C)cc3)C2=O)cc1 | 17.5% (inactive) | 
37 | COc1cc2c(c(OC)c1)C(=O)OC(C)CCCC(=O)CCCCC2 (stereo not drawn) | 7.1% (inactive) | 
38 | CSc1nc(N)c(N=Nc2ccc([As](=O)(O)O)cc2)c(=O)[nH]1 | 58.9% (active) | 
39 | C=Cn1ccnc1P(=S)(c1ccc(Cl)cc1)c1nccn1C=C | 4.2% (inactive) | 
40 | COc1ccc(-n2c(/C=C/c3ccc(O)c(O)c3)nc3ccccc3c2=O)cc1 | 40.5% (inactive) | 
41 | COc1cc(Br)c(CNCCc2ccc3c(c2)OCO3)cc1OC | -3.9% (inactive) | 
42 | O=C1/C(=C\c2ccc([N+](=O)[O-])cc2)N2CCC1CC2 | -2.4% (inactive) | 
43 | CCOP(=O)(OCC)/C(C#N)=C/c1ccc(Br)cc1 | 3.7% (inactive) | 
44 | O=C(O)CCn1cc(C=C2C(=O)NC(=S)NC2=O)c(-c2cccc(Br)c2)n1 | 75.7% (active) | 
45 | CC(C)C[C@H]1C(=O)N2CCCC2[C@]2(O)O[C@](NC(=O)[C@@H]3C=C4c5cccc6[nH]cc(c56)CC4N(C)C3)(C(C)C)C(=O)N12 (stereo partly drawn) | 67.7% (inactive) | 31.4%
46 | CCCCCCn1c(O)c(C=NCCN2CCOCC2)c(=O)[nH]c1=O | -1.8% (inactive) | 
47 | CC(=O)N1CCN(Cc2ccc(Cl)nc2)CC1 | 5.2% (inactive) | 
48 | CC(C)n1c(=O)c(C=Nc2ccc(F)cc2)c(O)n(Cc2ccco2)c1=O | 14.1% (inactive) | 
49 | Cc1cc(/C=C2\C(=O)NC(=O)N(C)C2=O)c(C)n1-c1ccc2c(c1)OCO2 | 0.4% (inactive) | 
50 | CC(C)CC(NC(=O)C1CCCCC1)C(=O)N1CCC2(CC1)OCCO2 (stereo not drawn) | -0.4% (inactive) | 
51 | O=C1NC(=O)C(CCc2ccncc2)(CCc2ccccn2)C(=O)N1c1ccc(Br)cc1 (stereo not drawn) | 16.2% (inactive) | 
52 | N#CC(C#N)=Cc1ccc(C=C(C#N)C#N)cc1 | 19.1% (inactive) | 
53 | CCN(CC)C(=O)c1ccc(NC(=O)CCCSc2ccccc2)cc1 | -3.4% (inactive) | 
54 | C=CCN1C(=O)/C(=C/c2cccs2)C(=O)NC1=S | -17.9% (inactive) | 
55 | O=C(CN1CC(c2ccccc2)CC1=O)NCc1ccc(F)cc1 (stereo not drawn) | -3.7% (inactive) | 

From PubChem BioAssay AID2073 (Sanford-Burnham Center for Chemical Genomics, 2009)
